# 3T3 cytotox: NIH 3T3 cell cytotoxicity; NIH 3T3 viability, CellTiter-Glo ATP luminescence, 48-72 h; Potency, µM (highest dose often 96.7 µM), most hits filed as inhibitors; hit rate 4.3% among 94,000; AID 1345082; further: nearly all actives have a fitted effect of over 55% in size
#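 Luminescent ATP readout (CellTiter-Glo, 10 min RT) after 48 or 72 hr compound exposure of NIH 3T3 cells seeded at 400 cells/well in 1536-well format; quantitative HTS.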
# HEK cytotox: cytotoxic compounds in HEK 293 cells. HEK 293 viability, ATP luminescence (CellTiter-Glo), 48-72 h. Potency, µM (titrated, usually from 115 µM), most hits filed as inhibitors. hit rate 6.6% among 94,000. AID 1345083; further: nearly all actives have a fitted effect of over 60% in size
#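 HEK 293 cells seeded at 250 cells/well were exposed to compound for 48 or 72 hr at 37 degree Celsius. Viability taken as ATP content by CellTiter-Glo luminescence.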
# NPR1 antag: human Npr1 receptor antagonism; P16066; HEK293 hNpr1 GloSensor cGMP, ANP-stimulated luminescence; Potency, µM (series often up to 46.3 µM), most hits filed as inhibitors; hit rate 1.6% among 76,000; AID 1347048; calls by dose curve; further: nearly all actives have a fitted effect of over 60% in size
# Target sequence (P16066 whole entry, looked up): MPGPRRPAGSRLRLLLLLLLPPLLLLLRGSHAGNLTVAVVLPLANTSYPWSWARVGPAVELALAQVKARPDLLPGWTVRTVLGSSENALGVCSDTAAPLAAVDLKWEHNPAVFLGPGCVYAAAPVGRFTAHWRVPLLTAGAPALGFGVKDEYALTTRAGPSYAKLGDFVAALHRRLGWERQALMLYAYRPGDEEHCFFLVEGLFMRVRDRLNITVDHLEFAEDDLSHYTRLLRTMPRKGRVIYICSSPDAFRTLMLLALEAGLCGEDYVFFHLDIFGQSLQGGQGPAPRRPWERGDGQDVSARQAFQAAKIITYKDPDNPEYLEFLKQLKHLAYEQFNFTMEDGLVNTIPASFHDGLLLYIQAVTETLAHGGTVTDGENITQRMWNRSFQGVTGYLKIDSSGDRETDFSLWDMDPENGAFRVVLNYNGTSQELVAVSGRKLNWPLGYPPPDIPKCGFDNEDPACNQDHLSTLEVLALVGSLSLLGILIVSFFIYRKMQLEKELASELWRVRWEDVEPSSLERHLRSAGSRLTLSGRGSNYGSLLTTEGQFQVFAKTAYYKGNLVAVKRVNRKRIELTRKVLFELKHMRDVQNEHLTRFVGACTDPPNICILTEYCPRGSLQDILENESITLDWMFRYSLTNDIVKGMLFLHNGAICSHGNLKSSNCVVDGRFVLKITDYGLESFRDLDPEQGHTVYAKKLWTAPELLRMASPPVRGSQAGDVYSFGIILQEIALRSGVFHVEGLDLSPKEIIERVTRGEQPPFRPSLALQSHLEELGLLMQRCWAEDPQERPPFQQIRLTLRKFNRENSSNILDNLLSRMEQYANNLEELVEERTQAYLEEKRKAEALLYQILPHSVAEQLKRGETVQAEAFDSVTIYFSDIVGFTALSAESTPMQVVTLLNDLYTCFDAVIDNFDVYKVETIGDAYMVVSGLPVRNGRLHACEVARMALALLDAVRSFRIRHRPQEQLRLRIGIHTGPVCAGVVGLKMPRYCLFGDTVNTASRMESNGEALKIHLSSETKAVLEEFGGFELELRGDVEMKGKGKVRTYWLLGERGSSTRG
#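 Compound pre-incubated 30 min at room temperature on GloSensor-loaded HEK293 cells stably carrying hNpr1 and the pGS-40F cGMP biosensor. Stimulation uses hNppA at 0.1 nM final; luminescence is taken at baseline and 20 min post-agonist.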
# FLuc inh-1: inhibitors of firefly (Photinus pyralis) luciferase | hit rate 2.5% among 76,000 | AID 1347043 | purified P. pyralis luciferase, luminescence, biochemical | Potency, µM (top dose mostly 115 µM), actives largely listed as inhibitors; further: nearly all actives have a fitted effect of over 65% in size
#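 Biochemical qHTS: compound (6-point titration) added to 10uM D-luciferin plus 10uM ATP in Tris acetate pH 7.5 buffer with Mg, Tween-20 and BSA, then purified enzyme at 10nM; light output imaged.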
# FLuc SDR -ATP: binders stabilizing firefly luciferase, without ATP; shares compounds with FLuc inh-1; AID 1963318; hit rate 7.8% among 1,300; Potency, µM (series often up to 32.7 µM), most hits filed as activators; Purified FLuc-C-HiBiT, Nano-Glo HiBiT luminescence, no ATP; further: nearly all actives have a fitted effect of over 55% in size
# FLuc SDR ATP: binders stabilizing firefly luciferase, plus ATP; Potency, µM (titrated, usually from 32.7 µM), hits mostly activators; AID 1963319; hit rate 8.7% among 1,300; shares compounds with FLuc inh-1; purified FLuc-C-HiBiT + ATP, HiBiT complementation luminescence;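 further: signal reports ligand binding via conformational change of the enzyme rather than luciferase catalysis; nearly all actives have a fitted effect of over 55% in size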
# FLuc inh-2: blocks firefly luciferase enzymatic activity; shares compounds with FLuc inh-1; purified FLuc-C-HiBiT enzyme, luciferin luminescence; Potency, µM (highest dose often 32.7 µM), usual class: inhibitors; hit rate 42% among 1,300; further: nearly all actives have a fitted effect of over 70% in size
# Hits are given with their value; i = inactive; ? = inconclusive; nt = no result given. This is a sample that favours compounds with a hit; in the whole collection about 11% have one here. Unless noted, the call rests on the fitted dose curve; in most records, active means well fitted curve in the direction sought with a large enough effect; inconclusive means small, poorly fitted or top-dose-only effect, or another doubt; inactive means no such curve, though single readings can be large; an effect the other way counts as inactive or inconclusive.
SMILES,3T3 cytotox,HEK cytotox,NPR1 antag,FLuc inh-1,FLuc SDR -ATP,FLuc SDR ATP,FLuc inh-2
CCOc1cccc(CNC(=O)C2CCN(C(=O)c3ncn4c3COC(c3ccccc3)C4)CC2)c1 (stereo unspecified),i,i,i,14µM,i,?,?
CCc1cccc(NC(=O)Nc2cccc(-c3ccc(N4CCOCC4)nn3)c2)c1,?,40µM,?,2µM,?,i,6.2µM
COc1ccc(-c2cc3c(=O)n(CCNC(=O)c4c(F)cccc4Cl)ccn3n2)cc1,i,?,i,3.2µM,?,?,?
O=C(C1CCC1)N1CCC(OCc2ccccc2)C1 (stereo unspecified),i,i,nt,nt,nt,nt,nt
c1ccc(-c2nnc([C@H]3CCN(C4CCOCC4)C3)o2)cc1,i,i,i,?,nt,nt,nt
CN(C)CCNC(=O)c1nc2nc(-c3ccccc3)c(Cl)cc2n1C,?,i,i,i,nt,nt,nt
COc1ccc(-c2ccc3c(c2)C(=O)N2CC[C@H](NC(=O)c4cccc(F)c4)[C@H]2C(=O)N3)cc1,?,?,i,11.2µM,i,i,?
COc1ccc(CNC(=O)c2ccc(-c3ccc(N4CCSCC4)nc3)cc2)cc1,i,i,i,i,nt,nt,nt
CCN1C(=O)Cc2cc(C(=O)NCc3ccc(F)cc3Cl)ccc21,i,?,i,i,nt,nt,nt
CC(=O)N1CCN(C(=O)C2CCN(c3nccc(Nc4ccc(C)cc4)n3)CC2)CC1,i,i,nt,nt,nt,nt,nt
COc1cc(NC(=O)Cn2c(-c3ccc(Cl)cc3)nc(C)c(CCO)c2=O)cc(OC)c1,i,?,i,i,nt,nt,nt
COc1ccc(-c2nc(C)c(CCNC(=O)c3c(F)cccc3F)s2)cc1,nt,nt,nt,nt,i,i,i
O=C(NCc1ccc2c(c1)OCO2)C1CCN(C(=O)c2ncn3c2COC(c2ccccc2)C3)CC1 (stereo unspecified),i,i,i,7.9µM,i,?,7µM
COC1CN(c2cccc(F)c2)C12CCN(C(=O)C1CCC1)CC2 (stereo unspecified),i,?,i,i,nt,nt,nt
Cn1ccnc1C(=O)N1CCC(N2C(=O)C3(CCCCC3)C2c2ccccc2)CC1 (stereo unspecified),i,i,nt,nt,nt,nt,nt
C[S+](=O)([O-])NCc1nnc2n1C(C(=O)NCc1ccccc1F)CC2 (stereo unspecified),i,i,nt,nt,nt,nt,nt
COC(=O)C1=C(C)N=C2SC=C(CC(=O)N3CCCC(C(N)=O)C3)N2C1c1cccc(Cl)c1 (stereo unspecified),i,i,?,i,nt,nt,nt
O=C(NCCc1cccs1)c1cccc2c1CCN2C(=O)Nc1ccc(F)cc1,?,?,?,1.3µM,i,1.4µM,0.79µM
CSc1cccc(NC(=O)Nc2cccc(-c3ccc(N4CCOCC4)nn3)c2)c1,35µM,28µM,?,0.79µM,?,?,1.6µM
CCN1c2cc(C(=O)Nc3ccc(F)cc3)ccc2C(=O)N2CCCCC21 (stereo unspecified),?,?,i,i,nt,nt,nt
CCOCC(=O)N1c2ccccc2CC1c1noc(C(C)C)n1 (stereo unspecified),?,?,?,7.1µM,i,i,?
O=C(O)c1cccc2c1CCN2C(=O)c1ccccc1,i,i,i,2.5µM,i,?,3.9µM
COCC1CN(C)CC12CCN(Cc1ccc(C#N)cc1)CC2 (stereo unspecified),i,?,i,i,nt,nt,nt
CCc1cccc(NCc2ccccc2-c2nnc(-c3ccccc3Cl)o2)c1,nt,nt,nt,nt,i,i,i
CCN1C(=O)C2CC3(CCN(C(=O)c4ccc(Cc5c(C)noc5C)o4)CC3)CN2C1=O (stereo unspecified),i,i,nt,nt,nt,nt,nt
SMILES,3T3 cytotox,HEK cytotox,NPR1 antag,FLuc inh-1,FLuc SDR -ATP,FLuc SDR ATP,FLuc inh-2
CN(C)CCNC(=O)c1cccc2c1CCN2C(=O)Nc1ccccc1,i,?,?,3.5µM,i,1.1µM,0.7µM
CCc1ccc(C(=O)N2CCCC(c3noc(-c4cc5c(=O)[nH]c(C)cn5n4)n3)C2)cc1 (stereo unspecified),i,i,i,i,nt,nt,nt
Cc1ccc(/C=C/C(=O)N2CCC(c3nc4ccccc4o3)CC2)cc1,nt,nt,nt,nt,i,?,?
CCN1CCN(C(=O)C2CCCN(c3ccnc4ccnn34)C2)CC1 (stereo unspecified),i,i,nt,nt,nt,nt,nt
CN(C)C(=O)c1cccc2c1CCN2C(=O)Nc1ccc(F)cc1,i,i,i,12.6µM,i,6.24µM,3.94µM
O=C(O)CCC1CCN(c2cc(NC3CC3)ncn2)CC1,i,i,i,5µM,i,3.9µM,3.1µM
CC1CCCC(C)N1C(=O)c1ccc2oc(-c3ccnc(Cl)c3)nc2c1 (stereo unspecified),i,i,nt,nt,nt,nt,nt
CC1(C)C(=O)N(Cc2ccc(O)cc2)[C@H]2CN(CCCc3ccccc3)C[C@H]2[S+]1(=O)[O-],?,?,i,i,nt,nt,nt
